The list is not random: actives were taken first. Their share in the collection is about 21%.
D3 antag = qHTS of D3 Dopamine Receptor Antagonist: qHTS. D3R cells, DiscoveRx beta-arrestin luminescence, antagonist mode; active compounds read low. max response, negative = inhibition, %. 360,000 compounds, 2.5% hits. D(3) dopamine receptor (Homo sapiens), P35462. AID 652054, 2013; in the data active = max response below about -50%; inconclusive = no clear call, values can overlap the other calls; also: % is scaled to controls: 0 for no effect and ±100 for the full control effect
Target sequence (P35462 whole entry, looked up): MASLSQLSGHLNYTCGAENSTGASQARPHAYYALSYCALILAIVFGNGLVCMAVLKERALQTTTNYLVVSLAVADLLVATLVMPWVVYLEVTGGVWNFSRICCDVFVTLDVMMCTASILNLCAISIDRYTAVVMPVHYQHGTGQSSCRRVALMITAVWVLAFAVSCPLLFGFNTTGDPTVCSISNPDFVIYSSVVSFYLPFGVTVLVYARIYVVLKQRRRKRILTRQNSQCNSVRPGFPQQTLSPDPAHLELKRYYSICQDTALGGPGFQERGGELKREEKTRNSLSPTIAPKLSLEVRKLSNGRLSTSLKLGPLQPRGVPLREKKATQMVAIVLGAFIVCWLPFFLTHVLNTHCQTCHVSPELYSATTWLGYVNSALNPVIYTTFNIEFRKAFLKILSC
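Cells plated overnight at 1500 cells/well, then exposed to library compounds with dopamine controls for 90 minutes at 37 degrees C. DiscoveRx reagent added for 30–60 minutes at room temperature; luminescence read, quantitative HTS format.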
IL-1B inflam inh = qHTS for Inhibitors of Inflammasome Signaling: IL-1-beta AlphaLISA Primary Screen. THP-1 LPS/ATP IL-1B secretion, AlphaLISA, 16 h; active compounds read low. 360,000 compounds, 4.7% hits. AID 743279, 2014. activity change, % at 57.5 µM; in the data active = activity change below about -50%; inconclusive = mostly about -30% to -49%; also: % is scaled to controls: 0 for no effect and ±100 for the full control effect
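Secreted IL-1B measured by AlphaLISA bead assay after 16 h compound exposure of THP-1 cells; compounds (final up to 57.5 uM) added 1 h before LPS (250 ng/mL) and ATP (1.25 mM) stimulation; lower signal means less secretion.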
ClpP mod = qHTS Assay for Activators of ClpP; ATP-dependent Clp protease proteolytic subunit (Bacillus subtilis (strain 168)), P80244; purified B. subtilis ClpP, FRET peptide cleavage, 20 min; Potency, µM (titrated, usually from 57.5 µM), inactives show top-dose activity change, negative = active; 340,000 compounds, 1.9% hits; AID 651965, 2013; active = well fitted falling curve with a large enough effect; inconclusive = small, poorly fitted or top-dose-only effect; inactive = no such curve, though single readings can be large or run the other way; also: potency is read from the fitted curve at half-maximal effect; the source files actives as falling curves though it sought activators and does not explain the sign; nearly all actives have a fitted effect of over 65% in size
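ClpP 10 microg/mL final, pH 8 Tris/KCl buffer with BSA, glycerol, Tween-20; compound pinned in; FRET-FV substrate; RT 20 min; Ex320/Em430; ΔFRET vs ADEP 5.8 microM, DMSO, no enzyme.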
DT40 TDP1 no CPT = qHTS for Inhibitors of human tyrosyl-DNA phosphodiesterase 1 (TDP1): qHTS in cells in absence of CPT | DT40 Tdp1-/- hTDP1 cells, no CPT, ATP luminescence, 48 h | Potency, µM (highest dose often 46.2 µM), without a hit: at the top dose activity change, negative = growth inhibition, hits mostly inhibitors | 420,000 compounds, 15% hits | AID 686978, 2013; also: potency is read from the fitted curve at half-maximal effect; % is scaled to controls: 0 for no effect and ±100 for the full control effect; nearly all actives have a fitted effect of over 55% in size
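Growth of hTDP1-complemented DT40 Tdp1-knockout cells is measured by ATP luminescence after at least 48 hr compound exposure at 37 °C, with DMSO substituting for the 20 nM CPT used in the parallel screen.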
DRD3 agonist = qHTS of D3 Dopamine Receptor Agonist: qHTS; AID 652048, 2013; max activation, %; D(3) dopamine receptor (Homo sapiens), P35462; 410,000 compounds, 0.58% hits; D3R DiscoveRx beta-arrestin cells, luminescence, 90 min; in the data active = max activation above about 30%; also: 0% is about no effect
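Agonist mode: compounds and dopamine controls were applied to plated cells for 90 min at 37 degrees C after an overnight attachment at 1500 cells/well. Luminescent read-out followed 30 - 60 minutes at room temperature with DiscoveRx detection reagent.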
DT40 TDP1 CPT = qHTS for Inhibitors of human tyrosyl-DNA phosphodiesterase 1 (TDP1): qHTS in cells in presence of CPT; chicken DT40 Tdp1-/-;hTDP1 cells + 20 nM CPT, ATP luminescence, 48 h; Potency, µM (series often up to 46.2 µM), inactives show top-dose activity change, negative = growth inhibition, usual class: inhibitors; 420,000 compounds, 12% hits; also: potency is read from the fitted curve at half-maximal effect; % is scaled to controls: 0 for no effect and ±100 for the full control effect; nearly all actives have a fitted effect of over 55% in size
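Chicken DT40 Tdp1-/- cells stably complemented with human TDP1 were seeded at 400 cells/well in medium containing 20 nM camptothecin, exposed to pin-transferred compounds, and grown at 37 °C for at least 48 hr. Viability was read as ATP luminescence.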
* = called active by the depositor; ? = inconclusive; . = no result given; [ ] = dose if it differs, or a comment. Unless noted, calls follow the shape of the dose curve; as a rule, active = well fitted inhibition curve with a large enough effect; inconclusive = small, poorly fitted or top-dose-only effect; inactive = flat fitted curve, though single readings scatter.

SMILES | D3 antag | IL-1B inflam inh | ClpP mod | DT40 TDP1 no CPT | DRD3 agonist | DT40 TDP1 CPT
COc1ccc(S(=O)(=O)N(CCc2ccccc2)CC(=O)Nc2cc(Cl)ccc2C)cc1 | . | . | -8% | ? | -23 | ?
CCCCNC(=O)c1sc2ncnc(NCC3CCCO3)c2c1C (centres undefined) | . | . | . | -14% | . | 20%[9.04 µM]
Cc1cccc[n+]1CC(=O)/C=C1\N(C)c2ccccc2C1(C)C | -9 | 17 | 0% | 3.3µM* | 1 | 3.3µM*
COc1cccc(-c2cncnc2NCCc2c[nH]c3ccc(OC)cc23)c1 | . | . | . | 21µM* | . | 23µM*
Cc1n[nH]c(C)c1CCOc1ccc(C(C)C)cc1 | 10 | 23 | 0% | ? | -5 | ?
Cc1ccc(C)c(NC(=S)NCCc2c[nH]c3ccccc23)c1 | -20 | -58* | . | 13µM* | -3 | ?
Cc1cccc(OCCn2c(SCC(N)=O)nc3ccccc32)c1 | . | . | 2% | 21µM* | -5 | ?
COc1cccc(Cn2c(=O)c(-c3ccc(F)cc3)nc3cnc(N(C)C)nc32)c1 | . | . | . | 9% | . | 3%
Cc1ccc(CN2CCN(C3CCN(C(=O)Nc4ccc(C)cc4Cl)CC3)C(=O)C2=O)cc1 | . | . | -1% | ? | -14 | -12%
Cc1cc(C)c(S(=O)(=O)NCC(c2ccco2)N2CCN(c3ccccc3)CC2)c(C)c1 (centres undefined) | . | . | 1% | 26µM* | -18 | 23µM*
COc1ccc(Cl)cc1N1CCN(CCNC(=O)Nc2ccccc2C)CC1 | -131* | -77* | 1% | -95% | -17 | -102%
O=S(Cc1ccc(Br)cc1)Cc1nnc(SCc2ccc(Br)cc2)n1-c1ccccc1 (centres undefined) | -4 | -58* | -2% | 10µM* | 0 | 12µM*
CC1=C(C(=O)Nc2ccc(C)cc2)C(c2ccco2)NC(=O)N1 (centres undefined) | 26 | 13 | 3% | -10% | 2 | -6%
CC(O)(c1ccc(F)c(F)c1)c1nc(-c2csc3ccccc23)cs1 (centres undefined) | 2 | -1 | -3% | ? | -2 | ?
CCC(C)NC(=O)/C(=C/c1ccco1)c1ccccc1 (centres undefined) | 18 | 14 | 25µM* | ? | 2 | ?
CCN(CC(=O)NC(=O)Nc1ccccc1F)Cc1ccccc1 | -4 | -7 | -1% | 9% | 1 | 5%
COC(=O)c1cc(C)nc2c1c(=O)nc(SCc1ccccc1Cl)n2C1CC1 | . | . | 3% | -6% | -13 | -20%
CCc1cccc(C)c1Nc1c(-c2ccc(N(C)C)cc2)nc2cnccn12 | . | . | -13% | 23µM* | 8 | ?
COc1ccc2c(c1)OC[C@H]1[C@H]2N2C(=O)c3cc(OC)ccc3NC(=O)[C@@]2(C)[C@H]1c1ccccc1 | -52* | 0 | ? | ? | -3 | ?
COc1ccc(NCc2ccc([N+](=O)[O-])s2)cc1 | 0 | -71* | -4% | 21µM* | -4 | ?
CCCCNC(=O)c1ccc2c(=O)n(-c3ccccc3)c(=O)[nH]c2c1 | . | . | 4% | 3% | 1 | -24%
O=C(CSc1c2c(nc3cc(Cl)ccc13)CCCC2)NCCN1CCOCC1 | -17 | -91* | . | ? | -2 | ?
CCOc1ccccc1C(=O)Nc1ccsc1C(=O)OC | 22 | -3 | 0% | 3.7µM* | 6 | 4.1µM*
COc1ccc(C(=O)COC(=O)c2ccccc2O)c(OC)c1 | 10 | 0 | -10% | -4% | 4 | ?

Screens (PubChem)
